Results published in PubChem BioAssay (EPA / NIEHS).
Records with an inconclusive call do not appear. Active and inactive are the calls of the source. The calls were made as follows: active = hit-call score of the fitted dose curve at least 0.9, where 1 is the maximum; inconclusive = response in the unintended direction; inactive = score below 0.9.

assay: IUF_NPC4_neurite_area_120hr: Leibniz Research Institute for Environmental Medicine (IUF) 120-hour Neuronal Morphology Assay for Neurite Area (NPC4) (AID 2284305)
Protocol: IUF_NPC2-5 is a cell-based, multiplexed assay that uses hNPC, a human primary neural progenitor cells, with measurements taken at 72 or 120 hours after chemical dosing in a 96-well plate. Human neural progenitor cells (hNPC) are generated from human fetal brain cortex at gestational week (GW) 16-19. In the neural progenitor cell migration and differentiation assay (NPC2-5), hNPCs grown as spheres are plated on an extracellular matrix and migrate and differentiate out of the sphere core. The processes radial glia migration, neuronal and oligodendrocyte migration as well as neuronal differentiation, neuronal morphology and oligodendrocyte differentiation are studied using automated phase contrast imaging and automated fluorescence imaging in combination with high content image analysis. In parallel, the cell viability is assessed using an alamar blue viability assay and the cytotoxicity using a lactate dehydrogenase dependent membrane integrity assay.IUF_NPC4_neurite_area_120hr is one of 12 assay components measured from the IUF_NPC2-5 assay. The neurite area at 120 hr is the mean area in pixel (without nuclei) of all neurons (see IUF_NPC3_neuronal_differentiation_120hr) that are identified by the skeletonization algorithm in Omnisphero.Data from the IUF_NPC4_neurite_area_120hr component was analyzed at the endpoint IUF_NPC4_neurite_area_120hr in the positive analysis fitting direction relative to DMSO as the negative control and baseline of activity. Using a type of differentiation reporter, loss-of-signal activity can be used to understand developmental effects.
Culture protocol: After the cell expansion period the cells are cultured for up to four weeks in which they are passaged every week as described in 3.6. Between one to three days after passaging spheres at a size of 0.3 mm are picked for the test method. For the assessment of neural progenitor cell migration and differentiation, the spheres are plated on poly-D-lysine/laminin coated 96-well flat bottom plates in differentiation medium (N2) to initiate migration and differentiation. Thereby one 0.3 mm big sphere is plated in the middle of a well. The differentiation medium consists of DMEM and Ham's F12 at a ratio of 3 to 1 supplemented with 1% N2 and 1% penicillin and streptomycin. Within 5 days NPCs radially migrate out of the sphere core and differentiate into radial glia cells (nestin positive), neurons (TUBB3 positive), oligodendrocytes (O4 positive) and astrocytes (GFAP positive). Cultivation during the test method is performed at 37C and 5% CO2 at a ph of 7.2-7.6.Exposure: 0.3 mm big hNPC are plated in the already prepared test conditions. Exposure starts at day 0 of differentiation and is continued over five days of differentiation until the experiment is terminated. Cells are fed with fresh medium at day 3 of differentiation. Therefore, half of the test condition solution (e.g. solvent control or compound dilution) is replaced by freshly prepared test condition solution.Test Method: Migration distance and cytotoxicity is determined after 72 hours based on brightfield images of each well. The assay is terminated by the assessment of cell viability and cytotoxicity as well as cell fixation after 120 h. Immunocytochemistry is performed for Hoechst positive nuclei, TUBB3 positive neurons and O4 positive oligodendrocytes. On the ICC images, migration after 120 hours, neuronal and oligodendrocyte number, neuronal morphology and neuron/oligodendrocyte specific migration is assessed. immunocytochemical staining (ICC) generates an image for each sphere. The plates are scanned using an automated high content imaging device and all nuclei and their positions are determined automatically based on their intensity and size. Images are imported to the Omnisphero software to run the image analysis that measures the following endpoints. The method is set up for 8 test conditions including 7 compound concentrations and one SC. […]

outcome, inactive:
C[C@@H]1CCO[C@H]2Cn3cc(C(=O)NCc4ccc(F)cc4F)c(=O)c(O)c3C(=O)N12
CC(C)O
O=C1CC2(CCCC2)CC(=O)N1CCCCN1CCN(c2ncccn2)CC1
CC(C)c1nn(C(=O)NC(C)(C)C)c(=O)n1N
CCCCOCCOP(=O)(O)OCCOCCCC
CC(=O)OC/N=[N+](\C)[O-]
CC(=O)N[C@@H](CC(=O)O)C(=O)O
CCCCCC=C(C)C(CC)CCO (centres undefined)
F
CCCCCC(C)(CC)C(=O)NC (centres undefined)
Cc1[nH]n(C)c(=O)c1C(=O)c1ccc(C(F)(F)F)cc1S(C)(=O)=O

AC50, active:
CN(C)CCCn1cc(C2=C(c3c[nH]c4ccccc34)C(=O)NC2=O)c2ccccc21 7.2 µM
BrC1CC(Br)CC(Br)CC(Br)CC(Br)CC(Br)C1 (centres undefined) 1.06 µM
CC(CNC(=S)[S-])NC(=S)[S-].[Zn+2] (centres undefined) 39.2 µM
